In one assay the test system is Staphylococcus aureus. In words: Antibacterial activity against Staphylococcus aureus MRSA ATCC 43300 (CO-ADD:GP_020); MIC in CAMBH media using NBS plates, by Resazurin F(560/590). It counts as functional. The note with it: Concentration 20 uM, ASSAY_TEST Inhibition of Bacterial Growth, detection method Resazurin, Fluorescence (ex560/em590), MEDIA CAMHB, plate type 384well, CORNING #3640, time 18 hr. On the technique in general: The colour change of resazurin is a common sign of viable cells or microbes.

The next assay has as its system Acinetobacter baumannii. In words: Antibacterial activity against Acinetobacter baumannii ATCC 19606 (CO-ADD:GN_034); MIC in CAMBH media using NBS plates, by Resazurin F(560/590). Particulars: Concentration 20 uM, ASSAY_TEST Inhibition of Bacterial Growth, detection method Resazurin, Fluorescence (ex560/em590), MEDIA CAMHB, plate type 384well, CORNING #3640, time 18 hr. It counts as functional.

The subject of another assay is Escherichia coli. In words: Antibacterial activity against Escherichia coli ATCC 25922 (CO-ADD:GN_001); MIC in CAMBH media using NBS plates, by Resazurin F(560/590). It counts as functional. Particulars: Concentration 20 uM, ASSAY_TEST Inhibition of Bacterial Growth, detection method Resazurin, Fluorescence (ex560/em590), MEDIA CAMHB, plate type 384well, CORNING #3640, time 18 hr.

Another assay has as its system Klebsiella pneumoniae. Particulars: Concentration 20 uM; ASSAY_TEST Inhibition of Bacterial Growth; detection method Absorption (OD600); MEDIA CAMHB; plate type 384well; NBS; CORNING #3640; time 18 hr.
For a further assay, the system named is Candida albicans. The note with it: 20 µM.
For the next assay, the system named is Cryptococcus neoformans. Particulars: Concentration 20 uM; ASSAY_TEST Inhibition of Fungal Growth; detection method Resazurin; Absorption (OD600-OD570); plate type 384well; NBS; CORNING #3640.

For part of these data: Potency and affinity values are given separately.

In the case of `CN(C)C1CCc2[nH]c3c(F)cc(F)cc3c2C1` (stereo unspecified) [FLUCINDOLE], the Inhibition (in general, the drop in the measured response relative to a control, in per cent) in the assay on Staphylococcus aureus was 8.89%; in the assay with Acinetobacter baumannii it was 9.46%; with Escherichia coli, 1.82%; in the assay on Klebsiella pneumoniae it was 23.22%; in the assay with Candida albicans, 2.28%; in the assay on Cryptococcus neoformans it was -13.31%.
In the case of `C[C@H]1CC[C@H]2NCCN[C@H]2C1`, the Inhibition is 3.35% with Staphylococcus aureus; -12.82% in the assay with Acinetobacter baumannii; 14.31% in the assay on Escherichia coli; 13.98% in the assay on Klebsiella pneumoniae; 0.84% in the assay with Candida albicans; -10.77% with Cryptococcus neoformans.
As for `Cn1cc(C=O)c2nccnc21`, the Inhibition is 0.99% with Staphylococcus aureus; -3.72% in the assay on Acinetobacter baumannii; -9.44% in the assay on Escherichia coli; 3.85% with Klebsiella pneumoniae; 1.67% with Candida albicans; 2.98% in the assay on Cryptococcus neoformans.
In the case of `Cc1ccc2c(c1)Oc1ccccc1N=C2`, the Inhibition with Staphylococcus aureus was 14.17%; in the assay on Acinetobacter baumannii, 5.41%; in the assay with Escherichia coli, -0.47%; in the assay with Klebsiella pneumoniae, 8.46%; in the assay on Candida albicans it was 8.51%; in the assay with Cryptococcus neoformans, -3.65%.
Turning to `Cc1nccc2c1[nH]c1cc(O)ccc12`, the Inhibition in the assay on Staphylococcus aureus was 18.39%; with Acinetobacter baumannii, -8.06%; in the assay on Escherichia coli, 7.41%; in the assay on Klebsiella pneumoniae, 20.45%; in the assay on Candida albicans, 2.57%; in the assay on Cryptococcus neoformans, -8.88%.
Consider `c1ccc2c(c1)Sc1ccccc1N2CC1CN2CCC1CC2` (stereo unspecified) [MEQUITAZINE], for which the Inhibition is 31.62% in the assay on Staphylococcus aureus; 2.18% with Acinetobacter baumannii; 10.66% with Escherichia coli; 26.05% in the assay with Klebsiella pneumoniae; 3.26% in the assay with Candida albicans; -3.37% in the assay with Cryptococcus neoformans.
On to `COc1ccc(OC(=O)Nc2ccc([N+](=O)[O-])cc2OC)cc1`, for which the Inhibition in the assay with Staphylococcus aureus is 18.29%; in the assay on Acinetobacter baumannii, 11.17%; with Escherichia coli, 1.72%; with Klebsiella pneumoniae it was 8.07%; in the assay on Candida albicans, -1.5%; in the assay with Cryptococcus neoformans it was -6.88%.
As for `C=CCN1CC[C@]23c4c5ccc(O)c4O[C@H]2C(=O)CC[C@@]3(O)[C@H]1C5` [NALOXONE], the figures for the Inhibition in the assay on Staphylococcus aureus, in the assay with Acinetobacter baumannii and in the assay on Escherichia coli were 11.42%, -13% and 1.67%, respectively.
For `N=C(N)N/N=C/c1c(Cl)cccc1Cl` [GUANABENZ], the Inhibition was 5.03% in the assay with Staphylococcus aureus; -12.8% in the assay with Acinetobacter baumannii; 13.45% in the assay on Escherichia coli; 13.62% in the assay with Klebsiella pneumoniae; -0.73% with Candida albicans; -12.66% with Cryptococcus neoformans.

The values are drawn from ChEMBL document CHEMBL4296182, “CO-ADD screening of NIH NCI Diversity Set V”.
